According to PubChem BioAssay (NCI):
Where “and” joins values, the source holds several entries; their conditions need not be identical. Equal entries are not always repeated. This is part of a sample that, as a whole, favours compounds with a hit. Of some 79,000 tested, about 15% had one in any assay. Calls of active or inactive are those of the source. Cut-off read from the data, not from the text of the source: active = growth inhibition above about 70%; inactive = the rest.

Assay: NCI Yeast Anticancer Drug Screen. Data for the mlh1 rad18 strain (AID 175)
Details: S. cerevisiae mlh1 rad18 strain growth inhibition; at 50.0 µM; hits give high values
Method in brief: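 Genetically defined yeast (DNA repair-deficient) exposed to compounds; growth inhibition determined relative to vehicle.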

SMILES | growth inhibition
CCC[CH2][Sn]([CH2]CCC)([CH2]CCC)[O]C(=O)C(OC(C)=O)c1ccccc1 (stereo unspecified) | 91% (active)
COc1ccc2c(c1)C(OC)C1c3c(cc4c(c3-2)OCO4)CCN1C (stereo unspecified) | 78.3% (active)
OCCN1CCNCC1 | 1.75% (inactive) and -19.2% (inactive)
Cc1nc([N+](=O)[O-])c(Sc2nncc(-c3ccccc3)n2)n1C | 97.5% (active)
COC(=O)C(Cc1ccccc1)NC(=O)C(CNC(=O)OCc1ccccc1)C(=O)OCc1ccccc1 (stereo unspecified) | -11.1% (inactive) and -10.2% (inactive)
Cn1c(=O)c2[nH]cnc2n(C)c1=O | 19.1% (inactive) and 2.8% (inactive)
CCSC(SCC)C(OC(C)=O)C(OC(C)=O)C(COC(C)=O)OC(C)=O (stereo unspecified) | 16.6% (inactive) and 10.9% (inactive)
CC1=CC(=O)C=CC1(C)C(Cl)(Cl)Cl (stereo unspecified) | 1% (inactive)
C=CCC1=C(C)C(OC(=O)C=C(C)C)CC1=O (stereo unspecified) | -22% (inactive) and -37% (inactive)
CCOC(=O)C(=Cc1ccco1)C(=O)OCC | 19.8% (inactive) and -19.1% (inactive)
CCOC(=O)c1ccc(N=[N+]([O-])c2ccc(C(=O)OCC)cc2)cc1 | -13.4% (inactive) and 19.8% (inactive)
Nc1c(O)nc[nH]c1=O | -16.6% (inactive) and -8.95% (inactive)
C=C1C(=O)C2=CC1CCC(=O)C1(C)CCC(OC(C)=O)C(C)(C)C1CC2O (stereo unspecified) | 73.7% (active)
NCCCNCCSSC/C=C\CSSCCNCCCN | 11.3% (inactive) and 1.45% (inactive)
CN(C)N=Nc1ccc(C(=O)O)cc1 | 26.6% (inactive) and 7.65% (inactive)
C1=NCCCN1 | 22.2% (inactive) and 18.6% (inactive)
CCOc1ccc(C(CN2CCOCC2)C(C)=O)cc1OC (stereo unspecified) | 63.8% (inactive)
COC1OC(COC(C)=O)C(OC(C)=O)C(OC(C)=O)C1NC(=O)N(CCCl)N=O (stereo unspecified) | -10.5% (inactive) and -14% (inactive)

SMILES | growth inhibition
OCCCc1ccncc1 | 12.2% (inactive) and 7.85% (inactive)
CC(C)c1ccc(C(=O)O)cc1 | 20.1% (inactive) and 22.2% (inactive)
C[N+](C)(C)CCO | 0.85% (inactive) and -2.2% (inactive)
CC(=O)OCC1OC(n2c(N)c(C#N)c(C)c(C#N)c2=S)C(OC(C)=O)C(OC(C)=O)C1OC(C)=O (stereo unspecified) | -1.85% (inactive) and -27.7% (inactive)
COc1cc(/C=C2\SC(=S)N(/C=C/c3nc4ccccc4[nH]c3=O)C2=O)cc(OC)c1OC | 55.1% (inactive)
O=[N+]([O-])c1ccc(C2N(Cc3ccc(Cl)cc3)CCN2Cc2ccc(Cl)cc2)cc1 | 79.8% (active)
O=C(CC(=O)c1ccc(Cl)cc1)Cc1ccc2ccccc2n1 | 45.3% (inactive) and 10.2% (inactive)
O=C(O)C1=C/C(=C(/c2ccccc2)c2cc(C(=O)O)c(O)c3ccccc23)c2ccccc2C1=O | -1.45% (inactive) and -4.1% (inactive)
O=C(O)c1cc([N+](=O)[O-])ccc1Nc1ccccc1 | 18.1% (inactive) and -6.2% (inactive)
O=C(NC(=O)c1ccccc1)NC(=O)c1ccccc1 | -3.65% (inactive) and -45.1% (inactive)
O=[N+]([O-])/C(=C/c1ccccc1)c1ccccc1 | 99.5% (active)
Nc1ccc(CCc2ccc(N)cc2)cc1 | 12.2% (inactive) and -8.65% (inactive)
CC(O)c1nc2c([nH]1)c(=O)n(C)c(=O)n2C (stereo unspecified) | 9.15% (inactive) and -23.2% (inactive)
c1ccc(-c2cc3cc4ccccc4cn3c2)cc1 | 86.7% (active)
CN(C)CC1CC(=O)C(CN(C)C)CC1=O (stereo unspecified) | 18.6% (inactive) and -8.8% (inactive)
C[N+](C)(C)c1ncnc2c1ncn2C1CC(O)C(CO)O1 (stereo unspecified) | 7.55% (inactive) and 8.6% (inactive)
O=C(OC(=C(c1ccccc1)c1ccccc1)c1ccccc1)c1ccccc1 | 11.2% (inactive) and 20.4% (inactive)
COc1cc(C)c2c(ccc3ccccc32)n1 | 61.2% (inactive) and 18.9% (inactive)
